Source: PubChem BioAssay (NCI)
About 83,000 compounds went through this panel and 20% of them were active in at least one assay; those are over-represented in the sample as a whole.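 Step 1: grow cells in 96-well plates. Step 2: add test compound at a single concentration. Step 3: incubate 48 h. Step 4: record percent growth.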 A number with no mark means an inactive call. Rule for the calls: active = growth percent below 10; inactive = the rest.

Each compound was assayed on 786-0 renal (assay: NCI-60 one-dose screen, 48 h (100 = growth as untreated, 0 = no growth, -100 = all killed)). Conditions: 10 µM.

Row | SMILES | growth [%]
1 | O=[N+]([O-])c1ccc(Sc2ccncn2)c([N+](=O)[O-])c1 | 69.7
2 | COc1ccc(NC(=O)CCl)cc1 | 80.7
3 | Cc1cc(=O)cc(C)n1-c1ccccc1 | 90
4 | CC(=O)Oc1ccc(Br)cc1C(=O)O | 97.4
5 | CC1CCC(C(=O)O)N1 (stereo not drawn) | 100
6 | O=C(CCNNC(=O)c1ccncc1)NCc1ccccc1 | 107
7 | CCOC(=O)c1[nH]c(C)c(C(C)=O)c1C | 83.5
8 | CCOc1ccc(/C=C/C(=O)c2ccccc2)cc1 | 89.8
9 | Cc1cc(C)c(N)c(S(=O)(=O)O)c1 | 97.2
10 | CC(C)CCCC(=O)O | 116
11 | N#Cc1c(N)sc(=S)c2c1CCCC2 | 104
12 | Cc1cccc(C(=O)N(C(C)C)C(C)C)c1 | 99.7
13 | O=C(O)C(c1ccccc1)C(O)c1ccccc1 (stereo not drawn) | 107
14 | S=C(Nc1ccccc1)N1CCCCC1 | 102
15 | N=c1c(C(=O)OCc2ccccc2)ncc(CCl)n1O | 81.6
16 | O=C(c1ccc(O)cc1)c1ccc(O)cc1 | 98.8
17 | O=C(CS)Nc1ccc2ccccc2c1 | 105
18 | O=c1cc(-c2ccccc2)oc2c1ccc1ccccc12 | 99.4
19 | O=c1cc2oc3cc(O)c(O)cc3c(-c3ccccc3O)c-2cc1O | 57.2

Row | SMILES | growth [%]
20 | Nc1ccccc1C(=O)Nc1ccc(Cl)cc1Cl | 107
21 | O=C(c1ccc(Cl)cc1)c1ccccc1Cl | 93.6
22 | CNC(=S)NC(C)(C)C | 101
23 | CCCC(=O)Nc1ccc2c(c1)CN1C(=O)c3ccccc3C1=N2 | 99.2
24 | c1ccc(/C(=N\N=C(/c2ccccc2)c2cccs2)c2cccs2)cc1 | 84.8
25 | CCOC(=O)C1=C(C)NC(=O)NC1c1cccs1 (stereo not drawn) | 106
26 | CC1(C)N=C(N)N=C(N)N1c1cccc(Br)c1 | 10.3
27 | Oc1ccc(N=Nc2ccc(Br)cc2)c(O)c1 | 15.6
28 | CN(C)CCC(=O)c1ccc(O)cc1 | 108
29 | COc1nc(N)nc2c1ncn2C1OC(CO)CC1O (stereo not drawn) | 95.4
30 | O=S(=O)(O)CC(O)CN1CCN(CCO)CC1 (stereo not drawn) | 105
31 | O=[N+]([O-])c1ccc(-c2noc(-c3cccs3)n2)cc1 | 76.1
32 | COc1cc2cc(OC(C)=O)c3cc4c(cc3c2c(OC)c1OC)OCO4 | 106
33 | COC(=O)/C=C1\Sc2cc(F)ccc2NC1=O | 94.3
34 | CC(=O)c1ccc(C(C)(C)C)cc1 | 100
35 | CCC(O)CC(CC)CO (stereo not drawn) | 106
36 | O=[N+]([O-])c1ccc(/C=C/C=C/c2ccccc2)c(Cl)c1 | 95.6
37 | Nc1ccc(CC(=O)O)c(N)c1 | 107
38 | O=[N+]([O-])c1ccc(N=Nc2ccccc2)cc1 | 92
